A selection: hits, their analogues and other compounds. The true share with any hit is near 22%.
Shiga inhibitor = A qHTS for Small Molecule Inhibitors of Shiga Toxin | inhibition, % at 38.7 µM | Vero cells, Shiga toxin protein synthesis inhibition reporter | AID 2315, 2010 | hit rate 9.2% among 290,000; in the data active = inhibition mostly above about 28%, no sharp cut-off; inactive = mostly below about 43%; note: 0% is about no effect
CHX counter = Cycloheximide Counterscreen for Small Molecule Inhibitors of Shiga Toxin. cell reporter, cycloheximide protein synthesis inhibition counterscreen. max response, %. hit rate 12% among 300,000. AID 2314, 2010; in the data active = max response mostly above about 13%, no sharp cut-off; inactive = mostly below about 14%; note: read at 38.3 µM for the half of the compounds with a filed dose; 0% is about no effect
Pf growth 96h = Primary qHTS for delayed death inhibitors of the malarial parasite plastid, 96 hour incubation. P. falciparum luciferase reporter growth, 96 h. Potency, µM (highest dose often 28.7 µM), for inactives: at the top dose activity change, negative = inhibition, most hits filed as inhibitors. hit rate 6.9% among 320,000. AID 504834, 2011; note: potency is the fitted concentration of half-maximal effect; % is set by controls: 0 for no effect and ±100 for the full control effect
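96 h incubation, 37 C, 5% CO2, of luciferase-reporter P. falciparum-infected RBCs (2% hematocrit, 0.05% parasitemia final) with test compounds; endpoint luminescence.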
Pf growth 48h = Primary qHTS for delayed death inhibitors of the malarial parasite plastid, 48 hour incubation; AID 504832, 2011; hit rate 5.9% among 310,000; Potency, µM (titrated, usually from 28.7 µM), for the others: at the highest dose activity change, negative = inhibition, usual class: inhibitors; P. falciparum luciferase growth in erythrocytes, 48 h; note: potency is the fitted concentration of half-maximal effect; % is set by controls: 0 for no effect and ±100 for the full control effect
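First compound was added to culture medium, then infected red cells at 0.1% parasitemia and 2% hematocrit (final). After incubation at 37 C under 5% CO2, luciferase detection reagent was dispensed and light output recorded.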
LmPK inh = qHTS Assay for Inhibitors of Leishmania Mexicana Pyruvate Kinase (LmPK) | AID 1721, 2009 | purified LmPK, Kinase-Glo ATP luminescence, 1 h | hit rate 0.37% among 290,000 | Q27686 | Potency, µM (titrated, usually from 57.5 µM), for inactives: at the top dose activity change, negative = inhibition, hits mostly inhibitors; note: potency is the fitted concentration of half-maximal effect; % is set by controls: 0 for no effect and ±100 for the full control effect
Target sequence (Q27686 whole entry, looked up): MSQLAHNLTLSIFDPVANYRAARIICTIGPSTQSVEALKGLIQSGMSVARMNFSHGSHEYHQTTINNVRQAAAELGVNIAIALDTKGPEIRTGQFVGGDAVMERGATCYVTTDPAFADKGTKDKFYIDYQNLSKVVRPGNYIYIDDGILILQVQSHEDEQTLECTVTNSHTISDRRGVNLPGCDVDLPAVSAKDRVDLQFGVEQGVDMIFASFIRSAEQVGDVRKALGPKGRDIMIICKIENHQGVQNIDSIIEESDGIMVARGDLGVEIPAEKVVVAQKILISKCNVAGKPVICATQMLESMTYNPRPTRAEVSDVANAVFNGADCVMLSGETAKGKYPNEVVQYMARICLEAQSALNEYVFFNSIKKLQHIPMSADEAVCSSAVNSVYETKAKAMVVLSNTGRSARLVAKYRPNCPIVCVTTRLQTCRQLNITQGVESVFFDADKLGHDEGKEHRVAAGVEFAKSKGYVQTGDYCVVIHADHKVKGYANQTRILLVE
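Screened at intermediate enzyme activity to detect both inhibitors and activators: LmPK at 0.1 nM, with a 0.5 nM enzyme column as activation reference. PEP 0.5 mM, ADP 0.1 mM; ATP detected by luminescence after 1 h.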
Numbers without * were called inactive; ? = inconclusive; · = no result shown; + = active, no number; [ ] = another dose, or the depositor's remark. Unless noted, calls come from the whole dose curve; as a rule, active = well fitted inhibition curve with a large enough effect; inconclusive = small, poorly fitted or top-dose-only effect, or another doubt; inactive = no such curve, though single readings can be large or run the other way.

SMILES | Shiga inhibitor | CHX counter | Pf growth 96h | Pf growth 48h | LmPK inh
Cc1ccc(C)c(N2CCN(C(=O)C3CCCN(c4ncnc5c4nc4n5CCCCC4)C3)CC2)c1 (configuration not stated) | -5 | 9 | ? | 9.3µM* | 6%
CCCCN1C(=O)C(=O)N(CC(=O)NC2CCCc3ccccc32)C1=O (configuration not stated) | 26 | 7 | 50% | 0% | 0%
Cc1ccc(-c2nnc(OCc3cccnc3)c3ccccc23)cc1 | 19 | 10 | ? | ? | -5%
CCCC(=O)OC[C@@H](OC(=O)CCC)[C@@H](OC(=O)CCC)[C@H](Cn1c2nc(=O)[nH]c(=O)c-2nc2cc(C)c(C)cc21)OC(=O)CCC | · | · | 12µM* | ? | ·
N#Cc1c(-c2ccccc2)nc(SCC(=O)Nc2nnc(C(F)(F)F)s2)[nH]c1=O | -18 | 1 | -29% | 8% | 8%
O=C1NN(C(=O)Nc2ccc(Br)cc2)C(c2ccccc2)C1c1ccccc1 (configuration not stated) | 54* | 9 | · | · | ·
c1ccc(OCc2nn3c(-c4ccccn4)nnc3s2)cc1 | 68* | 33* | ? | 38% | -3%
CC(C)OCCCNC(=O)c1c(N)n(Cc2cccs2)c2nc3ccccc3nc12 | -3 | -3 | 12µM* | 9.3µM* | 8%
CCOC(=O)CN1C(=O)/C(=C/c2ccccc2Br)Oc2ccccc21 | 12 | -3 | 2.1µM* | 14% | 4%
COc1ccc(OC)c(-c2nc(C(=O)NCC3CCCO3)cc3c2[nH]c2ccccc23)c1 (configuration not stated) | 10 | -3 | ? | ? | 2%
Cc1ccc(NC(=O)Cc2ccc3c(c2)CCCC3)cc1C | -14 | 23* | -1% | -7% | 3%
CC(=O)c1sc(=S)n(-c2ccc(Cl)cc2)c1C | 2 | -6 | -17% | -20%[5.75 µM] | -1%
CC(C(=O)N(C)c1ccccc1)N1CCN(C(=O)c2ccccc2)CC1 (configuration not stated) | -9 | -1 | 1% | 20% | 0%
Cc1nc(-c2cccc(NC(=O)c3ccco3)c2)cs1 | 45 | 27* | -22% | ? | -5%
COc1ccc(CCNC(=O)c2c(N)no[n+]2[O-])cc1OC | 11 | 19 | ? | 19% | -3%
CCC(C)N(C(=O)Cn1nnc2ccccc21)C(C(=O)NCc1ccco1)c1cccc(OC)c1 (configuration not stated) | 17 | 1 | 10µM* | -2% | 12%
CS(=O)(=O)c1ccc(NS(=O)(=O)c2ccc(Cl)c(C(=O)NCc3ccco3)c2)cc1 | · | · | 32% | ? | ·
COc1ccc(N/C=C2\CCOC2=O)cc1 | -12 | 2 | 11% | 12% | -4%
Cc1ccc(CNC(=O)c2ccc(CNc3c(N4CCCC4)c(=O)c3=O)cc2)cc1 | 8 | 4 | -11% | · | 10%
CN(C)S(=O)(=O)c1ccc(S(=O)(=O)N2CCCC(C(=O)NC3CCCC3)C2)cc1 (configuration not stated) | -8 | -4 | 1% | -5% | -6%
CC1CCN(CCC(=O)Nc2ccc(F)c(F)c2)CC1 | -3 | 8 | 0% | 13% | -6%
c1ccc(-c2noc(CSc3nnnn3C3CCCCC3)n2)cc1 | 46 | 28* | 3% | 70% | 4%
Cc1cc(/C=C(/C#N)C(=O)O)c(C)n1-c1cccc2ccccc12 | 21 | -3 | 2% | -11% | 7%
O=C1NCCN/C1=C\C(=O)c1ccc(Br)cc1 | 64* | 45* | 346% | 201% | -1%
Cc1ccc(NC(=O)c2c(Cl)n(C)c3ccccc23)cc1 | 38 | 30* | 53% | 74% | -1%
SMILES | Shiga inhibitor | CHX counter | Pf growth 96h | Pf growth 48h | LmPK inh
O=C(COC(=O)C1CCC1)NC(=O)c1ccccc1 | · | · | 51% | 18% | ·
Cc1nc2ccc(NC(=O)NCc3ccco3)cc2s1 | 56* | 43* | · | 89% | -4%
CCc1cc(C(=O)Nc2cc(S(=O)(=O)N(CC)CC)ccc2N2CCOCC2)sc1C | · | · | 9.3µM* | ? | ·
COc1ccccc1C(=O)Nc1ccccc1C(=O)NCc1ccco1 | 11 | 32* | 14% | 5% | -3%
Cc1cc(C)nc(N2Cc3ccccc3C2=N)n1 | 35 | 19 | ? | 15µM* | 0%
CCCNC(=O)C(=O)NCCC1=CCCCC1 | 15 | 15 | 6% | 2% | -6%
CCCc1cc(=O)n2[nH]c(-c3ccccc3)cc2n1 | 70* | 30 | ? | 195% | -5%
CCCc1cc(=O)n2[nH]c(-c3ccc(Cl)cc3)cc2n1 | 92* | 57* | ? | 0% | -1%
Oc1c(Br)cc(Br)cc1C=Nc1ccc2c(c1)OCO2 | 23 | 1 | 34% | -7% | -1%
O=c1c2ccccc2nc(-c2ccco2)n1-c1ccncc1 | -7 | 8 | ? | 15% | 0%
COc1ccc(OCC(=O)Nc2cccc(OC)c2)cc1 | 103* | 42* | ? | 102% | -14%
COc1ccc(Cc2nccc3cc(OC)c(OC)cc23)cc1OC | 19 | -1 | ? | ? | 3%
CCN1C(=O)N(C)[C@@H](c2ccccc2)C(C(=O)OC)=C1C | 2 | 21* | -23% | ? | -6%[11.5 µM]
O=C(/C=C/c1cccc(Cl)c1)NCCN1CCOCC1 | -14 | -4 | 37% | 16% | -5%
O=c1ccc2ccc(OCc3nnc(-c4ccccc4Br)o3)cc2o1 | 43* | 18 | ? | 12% | 1%
COc1ccc(N/C(C)=C/C(=O)c2ccccc2)cc1 | 164* | 64* | 12µM* | 191% | -6%
COc1ccc(CN(C)C(=O)c2cc(S(=O)(=O)Nc3ccccc3F)ccc2C)c(OC)c1 | 2 | 5 | ? | 8% | 6%
Cc1cc(Cl)ccc1OC(C)C(=O)NNC(=O)C1CCCCC1C(=O)O (configuration not stated) | -4 | -1 | 9% | 18% | -8%
COc1cc(/C=N/NC(=O)c2nonc2C)ccc1O | 63* | 29 | -20% | 15% | 14µM*
CSC1=NC(C(Cl)(Cl)Cl)N=C(c2ccc(C)cc2)N1 (configuration not stated) | -8 | -6 | ? | 12µM* | 8%
COc1ccc(CNS(=O)(=O)c2c(C(=O)N3CCCCCC3)c(C)n(C)c2C)cc1 | -3 | -3 | 3.3µM* | -15% | -1%
O=c1cc(CSCc2ccc(Cl)cc2)[nH]c(=O)[nH]1 | -4 | 6 | -25% | -4% | 2%
CCOc1cc(/C=N/O)ccc1OCc1ccc(C)cc1 | + | 27* | -19% | 53% | -4%
CCCNS(=O)(=O)c1cccc(C(=O)NNC(=O)c2cc(C)oc2C)c1 | · | · | 8% | -10% | ·
CCOC(=O)N1CCN(c2nc(SC)nc3sc4c(c23)CC(C)(C)OC4)CC1 | 3 | -1 | · | 3.7µM* | -4%
CCN(CC(=O)Nc1ccc(NC(C)=O)cc1)C(=O)CCN1C(=O)C2CC=CCC2C1=O (configuration not stated) | · | · | -1% | 23% | ·
